As usually defined, the AC50 is the concentration giving half of the maximal activity seen.

Read-out in one assay: CD69, CD69 (gene 969)
The assay is described as follows: BSK_LPS_CD69: BioMAP Diversity Plus: LPS Assay for CD69 Biomarker Activity (AID 2284303). Conditions: primary human HUVEC with PBMC. Put shortly:
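Human umbilical vein endothelial cells co-cultured with PBMC under LPS stimulation, chemical exposure 24 h; cell-surface CD69 measured by ELISA and fitted in the positive direction versus DMSO.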

For a further assay, the system named is IYD (gene 389434). Kind of assay: CCTE_GLTED_hIYD: CCTE's human Iodotyrosine Deiodinase (xIYD) Inhibition Assay, Great Lakes Toxicology and Ecology Division (GLTED) Lab (AID 2284317; active = hit-call score of the fitted dose curve at least 0.9, where 1 is the maximum;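 note: cell-free human IYD enzyme made in baculovirus insect cells; iodide freed from monoiodotyrosine measured by cerium arsenite color change at 420 nm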). In a few lines: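 hIYD: baculovirus-expressed human IYD deiodinated monoiodotyrosine for 3 h with test chemical; free iodide was measured by Sandell-Kolthoff absorbance at 420 nm and normalized to MNT and DMSO/NaOH controls.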

Assay [1] can be described thus: CCTE_Deisenroth_5AR_NBTE_donor: CCTE's 5alpha-reductase NanoBRET Target Engagement Assay […], Deisenroth Lab (AID 2284319). Conditions: actives raise or lower the signal. In a few lines:
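HEK293T cells transiently expressing SRD5A2-NanoLuc, exposed 5 h to chemicals (8 points, 10 nM - 29.9 uM), with testosterone tracer for the final 2 h. Donor luminescence at 460 nm read after Nano-Glo substrate plus extracellular NanoLuc inhibitor; bidirectional fit versus DMSO.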

Assay [2] in a line: CCTE_Deisenroth_5AR_NBTE_acceptor: CCTE's 5alpha-reductase NanoBRET Target Engagement Assay - Autofluorescence Screen, Deisenroth Lab (AID 2284321).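 Note: compound fluorescence in the acceptor channel under 460 nm excitation flags autofluorescence artifacts.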 Particulars: actives raise or lower the signal. Put shortly:
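Autofluorescence counter-screen: chemicals at an assumed nominal 100 uM in DMSO were scanned in three independent runs with 460 nm excitation. Gain or loss of acceptor signal was fitted bidirectionally against DMSO.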
A general note: BRET reads energy transfer from a luciferase to a nearby fluorophore.

The test system of the next assay is SRD5A2 (gene 6716). The assay is described as follows: CCTE_Deisenroth_5AR_NBTE_ratio: CCTE's 5alpha-reductase NanoBRET Target Engagement Assay - Ratio, Deisenroth Lab (AID 2284322). Conditions: actives raise or lower the signal. In a few lines:
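HEK293T transiently expressing SRD5A2-NanoLuc; cells exposed to chemical (8-point, 10 nM - 29.9 uM) for 5 h total, testosterone tracer added for final 2 h. NanoBRET acceptor/donor ratio (650/460 nm), bidirectional fit vs DMSO.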

The subject of the next assay is TTR (gene 7276). The assay is described as follows: CCTE_GLTED_hTTR_0.5uM: CCTE's human Transthyretin (hTTR) Inhibition Assay, with 0.5uM TTR, Great Lakes Toxicology and Ecology Division (GLTED) Lab (AID 2284320). Put shortly:
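Cell-free displacement assay in which human TTR at 0.5 uM was incubated with test chemical for 2 h. Displacement of the ANSA probe was read by fluorescence at 380 nm excitation/475 nm emission. Loss of signal was fitted in the positive direction versus DMSO.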

The nature of assay [3]: TAMU_PeakParms_SingleDonor1434_Asystole: Texas A&M University (TAMU) 1.5-hr Human Induced Pluripotent Stem Cell (iPSC)-derived Cardiomyocytes Calcium (Ca+2) Flux Assay for Cardiotoxicity: Asystole (quiescence of beating) (AID 2284328; active = hit-call score of the fitted dose curve at least 0.9, where 1 is the maximum). In a few lines:
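Donor 1434 iPSC-cardiomyocytes exposed 90 min at 37C, 5% CO2, to 0.2, 1, 10 and 100 uM in 0.5% DMSO. Ca2+ dye fluorescence gave average peak frequency; POD is EC95, a 95% beat-rate drop versus controls.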

The nature of assay [4]: IUF_NPC2a_radial_glia_migration_72hr: Leibniz Research Institute for Environmental Medicine (IUF) 72-hour Neural Progenitor Cell Migration Assay for Radial Glia Migration (NPC2a) (AID 2284299). Put shortly: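 Human fetal neural progenitor spheres (0.3 mm) plated on poly-D-lysine/laminin in N2 differentiation medium and exposed from day 0 at 7 concentrations; radial glia migration distance from sphere edge measured at 72 h on brightfield images, mean of four directions, vs DMSO.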

The nature of assay [5]: IUF_NPC2b_neuronal_migration_120hr: Leibniz Research Institute for Environmental Medicine (IUF) 120-hour Neural Progenitor Cell Migration Assay for Neuron Migration (NPC2b) (AID 2284300). Put shortly: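 0.3 mm hNPC spheres on poly-D-lysine/laminin in N2 differentiation medium exposed 120 h, half-medium refresh day 3; 7 concentrations, DMSO max 0.1%. Neuron (TUBB3) distance from sphere core by ICC imaging, normalised to radial glia migration.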

Assay [6] is described as follows: IUF_NPC3_neuronal_differentiation_120hr: Leibniz Research Institute for Environmental Medicine (IUF) 120-hour Neuronal Differentiation Assay (NPC3) (AID 2284301). In a few lines: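 Human fetal (GW 16-19) neural progenitor spheres (0.3 mm) plated on poly-D-lysine/laminin in N2 differentiation medium, exposed 120 h at 37C with half-medium renewal day 3; 7 concentrations. TUBB3+ cells as % of Hoechst nuclei, CNN-identified; DMSO baseline.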

The nature of assay [7]: IUF_NPC4_neurite_length_120hr: Leibniz Research Institute for Environmental Medicine (IUF) 120-hour Neuronal Morphology Assay for Neurite Length (NPC4) (AID 2284302). Put shortly:
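Human fetal neural progenitor spheres (0.3 mm) plated on poly-D-lysine/laminin in N2 differentiation medium, exposed from day 0 for 120 h with half-medium refresh at day 3, 37C. Mean neurite length (um) of TUBB3-positive neurons from skeletonized immunostaining images; DMSO ≤0.1%.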

A short description of assay [8]: IUF_NPC5_oligodendrocyte_differentiation_120hr: Leibniz Research Institute for Environmental Medicine (IUF) 120-hour Oligodendrocyte Differentiation Assay (NPC5) (AID 2284304; active = hit-call score of the fitted dose curve at least 0.9, where 1 is the maximum;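 note: primary human fetal neural progenitor spheres plated to migrate and differentiate; share of O4-positive cells among Hoechst nuclei found by CNN image analysis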). In a few lines: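 Human fetal neural progenitor spheres (0.3 mm) plated on poly-D-lysine/laminin in N2 differentiation medium and exposed for 120 h at 7 concentrations, with half-medium renewal at day 3. O4-positive cells identified by CNN, expressed as percent of Hoechst nuclei.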

Assay [9] can be described thus: IUF_NPC4_neurite_area_120hr: Leibniz Research Institute for Environmental Medicine (IUF) 120-hour Neuronal Morphology Assay for Neurite Area (NPC4) (AID 2284305; active = hit-call score of the fitted dose curve at least 0.9, where 1 is the maximum). In a few lines: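 Human fetal neural progenitor spheres (0.3 mm) plated on poly-D-lysine/laminin in N2 differentiation medium, exposed 120 h (7 concentrations, DMSO ≤0.1%, half-medium refresh day 3). Fixed, TUBB3 immunostained; mean neurite area per neuron by Omnisphero skeletonization.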

The nature of assay [10]: IUF_NPC2-5_cytotoxicity_72hr: Cytotoxicity Assessment at 72 hours in the Leibniz Research Institute for Environmental Medicine (IUF) Neural Progenitor Cell Migration and Differentiation Assay for Cytotoxicity (NPC2-5) (AID 2284306; active = hit-call score of the fitted dose curve at least 0.9, where 1 is the maximum;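 note: LDH release into supernatant measured by resorufin fluorescence marking membrane damage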). In a few lines: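 Human fetal primary neural progenitor spheres (0.3 mm) plated on poly-D-lysine/laminin in N2 differentiation medium, exposed from day 0 at 37C. LDH-dependent resazurin-to-resorufin fluorescence in supernatant at 72 h; 7 concentrations, DMSO at most 0.1%.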

Assay [11] can be described thus: IUF_NPC2-5_cytotoxicity_120hr: Cytotoxicity Assessment at 120 hours in the Leibniz Research Institute for Environmental Medicine (IUF) Neural Progenitor Cell Migration and Differentiation Assay (NPC2-5) (AID 2284307; active = hit-call score of the fitted dose curve at least 0.9, where 1 is the maximum). Put shortly:
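Human fetal (GW 16-19) neural progenitor spheres (0.3 mm) plated on poly-D-lysine/laminin in N2 differentiation medium, exposed 120 h with half-medium renewal at day 3; 7 concentrations plus solvent control, DMSO ≤0.1%. LDH release in supernatant read by resorufin fluorescence.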

The nature of assay [12]: IUF_NPC2-5_cell_number_120hr: Cell Number Assessment at 120 hours in the Leibniz Research Institute for Environmental Medicine (IUF) Neural Progenitor Cell Migration and Differentiation Assay (NPC2-5) (AID 2284308).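 Note: count of Hoechst-stained nuclei in migration zone around plated human neural progenitor spheres.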 Put shortly: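 Human fetal neural progenitor spheres (0.3 mm) plated on poly-D-lysine/laminin in N2 differentiation medium, exposed five days across 7 concentrations with half-medium refresh at day 3. Hoechst-positive nuclei counted in migration area at 120 h, relative to DMSO.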

Assay [13] in a line: IUF_NPC2-5_viability_120hr: Viability Assessment at 120 hours in the Leibniz Research Institute for Environmental Medicine (IUF) Neural Progenitor Cell Migration and Differentiation Assay (NPC2-5) (AID 2284312). Put shortly:
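Human fetal neural progenitor spheres (0.3 mm) plated on poly-D-lysine/laminin in N2 differentiation medium, exposed 120 h with half-medium refresh at day 3. Viability by alamar blue resazurin fluorescence; 7 concentrations, DMSO max 0.1%.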

Assay [14] is described as follows: CCTE_Mundy_HCI_iCellGluta_NOG_NeuriteLength: CCTE's Neurite Outgrowth Assay in iCellGluta cells for Neurite Length, Mundy Lab (AID 2284318; active = hit-call score of the fitted dose curve at least 0.9, where 1 is the maximum). In a few lines:
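Automated high-content imaging of betaIII-tubulin (Alexa Fluor-488) and Hoechst-stained cells gave neurite length, normalized to the DMSO baseline.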

The subject of assay [15] is Brachyury (BRA) Protein Expression, Deisenroth Lab, TBXT (gene 6862). The assay is described as follows: CCTE_Deisenroth_DEVTOX-GLR_legacy_Bra: (Legacy) CCTE's DevTox GLR-Endo Assay Evaluation of Brachyury (BRA) Protein Expression, Deisenroth Lab (AID 2284329). In a few lines: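 RUES2-GLR human pluripotent cells are differentiated for 48 h and receive two chemical exposures 24 h apart, at 10 concentrations from 1 nM to 200 uM. Cells are fixed, nuclei stained and imaged. Bra+ cells are those with mean Bra intensity over 5x BMAD above the pluripotent control median, expressed as a percentage of cell count, after subtracting the 0.2% DMSO control median.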

Assay [16] is described as follows: CCTE_Deisenroth_DEVTOX-GLR_legacy_CellCount: (Legacy) Viability Assessment in CCTE's DevTox GLR-Endo Assay, Deisenroth Lab (AID 2284331). Conditions: actives raise or lower the signal. In a few lines:
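Human pluripotent RUES2-GLR cells differentiated 48 h with two 24-h-interval exposures, 10-point 1 nM–200 uM series, 0.2% DMSO. Fixed nuclei counted by high-content imaging (5 fields/well); bidirectional fit vs DMSO, n≥4.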

Results filed as inconclusive are left out. Activity calls are given as the source filed them. Rule for the calls, unless noted: active = hit-call score of the fitted dose curve at least 0.9, where 1 is the maximum; inactive = score below 0.9. Peptide text beside a SMILES is read from it.

For the compound `Nc1nc(N)nc(-c2ccccc2)n1`, the result with CD69, CD69 (gene 969) was inactive.
Regarding `CC(CCC(=O)O)(c1ccc(O)cc1)c1ccc(O)cc1`, in the assay with CD69, CD69 (gene 969), the outcome was inactive.
In the case of `CCCCCCCCCCCCc1ccc(O)cc1`, the AC50 with IYD (gene 389434) was 24 µM (active). Also, the compound was called inactive (in assay [1]; in [2]; with SRD5A2 (gene 6716)).
With `C=CCOC(=O)c1ccc(C(=O)OCC=C)c(C(=O)OCC=C)c1`, the outcome (in [1]; in [2]; in the assay on SRD5A2 (gene 6716)) was inactive.
`O=c1c(O)c(-c2ccc(O)cc2O)oc2cc(O)cc(O)c12`: the AC50 in the assay on IYD (gene 389434) was 144 µM (active).
In the case of `CCCCCCCCCCCC(=O)N(C)CC(=O)O`, the outcome with CD69, CD69 (gene 969) is “inactive”; in [1], “inactive”; in [2] it was “inactive”; in the assay with SRD5A2 (gene 6716) it was “inactive”.
As for `COc1ccc(-c2coc3cc(O)cc(O)c3c2=O)cc1`, the call in [1] and in assay [2] was inactive. Moreover, in the assay with SRD5A2 (gene 6716), the AC50 is 23.6 µM (active).
As to `CC(C)(C)NC(=O)[C@H]1CC[C@H]2[C@@H]3CC[C@H]4NC(=O)C=C[C@]4(C)[C@H]3CC[C@]12C`, the compound was classed as inactive in assay [1] and in assay [2]. For the same compound, the AC50 with SRD5A2 (gene 6716) was 0.00734 µM (active).
With `Oc1ccccc1Cc1ccccc1O`, the outcome with CD69, CD69 (gene 969) was inactive.
For the compound `O=C(O)C(F)(F)C(F)(F)C(F)(F)C(F)(F)C(=O)O`, the result with CD69, CD69 (gene 969) was inactive. The AC50 in the assay on TTR (gene 7276) was 5.53 µM (active).
For the compound `CCCCC/C=C\C/C=C\CCCCCCCC(=O)O`, the AC50 with IYD (gene 389434) was 137 µM (active).
Consider `CCCCCCCCCC[N+](C)(CCCCCCCCCC)CCC[Si](OC)(OC)OC`, for which the AC50 with IYD (gene 389434) is 77.2 µM (active); in [1] it was 33.2 µM (active); in [2], 33.4 µM (active). The outcome in the assay on SRD5A2 (gene 6716) was inactive.
As for `COC(=O)[C@H](Cc1ccccc1)NC(=O)[C@@H](N)CC(=O)O` (H-Asp-Phe-OMe), the outcome in assay [3] was inactive.
Turning to `CCCCCCCOC(=O)c1ccc(O)cc1`, in the assay on IYD (gene 389434), the AC50 was 50.4 µM (active).
Consider `CCCCNS(=O)(=O)c1ccccc1`, for which the call in [4], in [5], in [6], in assay [7], in assay [8] and in assay [9] was inactive. Besides, the compound was classed as inactive in [10], in assay [11], in assay [12], in [13] and in assay [14].
As to `CC1(C)[C@@H]2CC[C@@]1(C)C(=O)C2`, the outcome in assay [15] and in assay [16] was inactive.
